Laboratory results: PubChem BioAssay
The source made the active and inactive calls. Unless noted, the rule behind the calls is not given here.

What was measured:
[1] = anti-His antibody binders, primary screen, artefact control for SMM control protein annotation, biochemical, small-molecule microarray, 635 nm fluorescence (AID 1128); settings: anti-His Alexa647 antibody binding, higher = more signal;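 note: score merges feature fluorescence with signal-to-noise for each printed compound spot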
[2] = test system: Human papillomavirus type 1a E7 protein (residues 1-88); assay: HPV1a E7 small-molecule binders, primary screen, biochemical, small-molecule microarray, residues 1-88, 635 nm (AID 1129); settings: small-molecule microarray binding, fluorescence 635 nm; higher = more signal
[3] = target: Focal adhesion kinase 1 (Homo sapiens) (UniProt Q05397); assay: small-molecule microarray binders of FAK, primary screen, biochemical, 635/667 nm fluorescence, BSA, DTT (AID 1130); settings: PTK2 binding, 635 nm fluorescence, higher = more signal;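 note: composite of spot emission at 667 nm and signal to noise over triplicate slides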
Focal adhesion kinase 1 (Homo sapiens), sequence (Q05397 whole entry, looked up): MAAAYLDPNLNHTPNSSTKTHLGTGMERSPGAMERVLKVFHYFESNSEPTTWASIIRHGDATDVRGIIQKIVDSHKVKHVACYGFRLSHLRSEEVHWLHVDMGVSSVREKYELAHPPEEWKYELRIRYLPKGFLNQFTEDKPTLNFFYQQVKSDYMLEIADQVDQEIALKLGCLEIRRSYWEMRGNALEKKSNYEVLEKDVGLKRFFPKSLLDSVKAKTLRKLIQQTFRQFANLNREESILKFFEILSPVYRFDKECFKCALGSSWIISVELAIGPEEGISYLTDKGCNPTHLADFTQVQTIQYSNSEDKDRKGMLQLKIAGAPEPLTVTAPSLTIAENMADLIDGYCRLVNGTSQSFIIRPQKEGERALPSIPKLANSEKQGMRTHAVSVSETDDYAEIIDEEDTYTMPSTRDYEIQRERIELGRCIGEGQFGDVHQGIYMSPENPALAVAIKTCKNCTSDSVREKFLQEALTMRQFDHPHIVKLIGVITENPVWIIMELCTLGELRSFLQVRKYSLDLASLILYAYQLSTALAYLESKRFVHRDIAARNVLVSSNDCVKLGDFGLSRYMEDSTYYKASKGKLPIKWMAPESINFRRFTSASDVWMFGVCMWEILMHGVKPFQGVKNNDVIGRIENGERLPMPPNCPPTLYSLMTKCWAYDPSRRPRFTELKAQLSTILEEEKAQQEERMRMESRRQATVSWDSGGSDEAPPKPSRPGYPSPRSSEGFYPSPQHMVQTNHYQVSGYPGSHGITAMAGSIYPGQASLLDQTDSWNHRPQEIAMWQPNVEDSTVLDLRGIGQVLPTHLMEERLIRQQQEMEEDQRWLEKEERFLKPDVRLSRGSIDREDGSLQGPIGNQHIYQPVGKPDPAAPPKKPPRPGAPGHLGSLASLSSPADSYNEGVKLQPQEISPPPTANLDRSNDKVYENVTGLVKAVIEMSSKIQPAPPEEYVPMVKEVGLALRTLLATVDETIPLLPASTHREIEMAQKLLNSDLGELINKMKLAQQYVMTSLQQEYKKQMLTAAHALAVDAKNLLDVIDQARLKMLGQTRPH

[4] = test system: Fibrinogen (Alexa647-labelled); assay: fibrinogen binders on compound microarrays, profiling panel, artefact control for SMM control-protein annotation, biochemical, small-molecule microarray, 635/667 nm fluorescence (AID 1131); settings: fibrinogen-A647 binding fluorescence, higher = more signal;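 note: z-score merges 667 nm fluorescence with per-spot signal-to-noise over triplicate slides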
[5] = target: Follistatin (Homo sapiens) (UniProt P19883); assay: follistatin binders on small-molecule microarrays, primary screen, biochemical, small-molecule microarray, 635/667 nm fluorescence (AID 1132); settings: FST binding, 635 nm fluorescence, higher = more signal
Follistatin (Homo sapiens), sequence (P19883 whole entry, looked up): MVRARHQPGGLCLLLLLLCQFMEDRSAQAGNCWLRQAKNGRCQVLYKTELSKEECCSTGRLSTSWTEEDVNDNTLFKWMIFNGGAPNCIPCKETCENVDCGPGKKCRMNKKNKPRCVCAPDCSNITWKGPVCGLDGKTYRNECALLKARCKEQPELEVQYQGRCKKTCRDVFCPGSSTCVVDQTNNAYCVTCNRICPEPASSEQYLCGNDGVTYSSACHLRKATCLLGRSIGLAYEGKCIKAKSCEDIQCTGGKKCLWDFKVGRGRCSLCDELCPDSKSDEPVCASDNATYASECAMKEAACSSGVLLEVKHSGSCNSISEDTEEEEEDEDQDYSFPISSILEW

[6] = target: Fibroblast growth factor 2 (Homo sapiens) (UniProt P09038); assay: FGF2 binders on small-molecule microarrays, primary screen, biochemical, small-molecule microarray, 635/667 nm fluorescence (AID 1133); settings: small-molecule microarray binding, FGF2, fluorescence 635/667; higher = more signal
Fibroblast growth factor 2 (Homo sapiens), sequence (P09038 whole entry, looked up): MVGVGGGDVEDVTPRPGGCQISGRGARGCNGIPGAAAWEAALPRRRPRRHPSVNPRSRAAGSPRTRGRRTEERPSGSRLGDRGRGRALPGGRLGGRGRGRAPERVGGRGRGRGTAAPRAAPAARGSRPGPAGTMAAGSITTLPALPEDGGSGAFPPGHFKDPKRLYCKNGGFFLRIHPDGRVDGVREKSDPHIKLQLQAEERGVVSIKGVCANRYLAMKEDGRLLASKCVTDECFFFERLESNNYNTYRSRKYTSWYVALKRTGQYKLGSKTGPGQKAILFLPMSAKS

[7] = mitochondrial membrane potential change in A549 cells, profiling panel, cell-based, JC-1 fluorescence, basal, 24 h, 100 nL (AID 1138); settings: higher = more signal;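 note: A549 lung adenocarcinoma cells under basal conditions with no added stimulus; test concentration not given here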
Lefty1 = Lefty1 binders on small-molecule microarrays, primary screen, biochemical, small-molecule microarray, 635/667 nm fluorescence (AID 1139); settings: small-molecule microarray binding, fluorescence 635/667; higher = more signal
[8] = test system: wheat germ agglutinin (Triticum aestivum), Alexa647-labelled; assay: wheat germ agglutinin binders on compound microarrays, profiling panel, artefact control for SMM control-protein annotation, biochemical, small-molecule microarray, 635/667 nm fluorescence (AID 1140); settings: WGA-A647 binding, 635 nm fluorescence, higher = more signal;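 note: score merges 667 nm feature emission with signal to noise over triplicate slides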
[9] = target: Luciferin 4-monooxygenase (Photinus pyralis) (UniProt P08659); assay: firefly luciferase enzyme inhibitors, primary screen, biochemical, luminescence, purified enzyme, 2006 set (AID 1141); settings: SteadyGlo luminescence, 30 min, higher = more signal, called active from +8 up or from −8 down;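 note: cell-free assay with purified firefly luciferase at 100 ng per well in PBS; test concentration not given here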
Luciferin 4-monooxygenase (Photinus pyralis), sequence (P08659 whole entry, looked up): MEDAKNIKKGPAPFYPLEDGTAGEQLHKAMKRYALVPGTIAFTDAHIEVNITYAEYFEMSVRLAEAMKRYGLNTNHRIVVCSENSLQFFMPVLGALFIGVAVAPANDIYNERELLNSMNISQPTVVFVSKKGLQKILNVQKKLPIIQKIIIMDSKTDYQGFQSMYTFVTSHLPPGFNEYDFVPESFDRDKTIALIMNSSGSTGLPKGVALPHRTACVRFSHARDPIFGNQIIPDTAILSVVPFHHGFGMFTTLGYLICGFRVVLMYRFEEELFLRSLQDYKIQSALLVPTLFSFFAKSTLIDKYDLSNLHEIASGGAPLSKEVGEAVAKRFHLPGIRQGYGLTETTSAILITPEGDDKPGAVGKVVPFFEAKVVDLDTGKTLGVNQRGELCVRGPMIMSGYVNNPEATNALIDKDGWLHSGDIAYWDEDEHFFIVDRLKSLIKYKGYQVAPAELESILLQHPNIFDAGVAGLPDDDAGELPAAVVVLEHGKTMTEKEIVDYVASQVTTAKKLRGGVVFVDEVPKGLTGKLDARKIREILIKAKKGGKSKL

[10] = test system: Wnt5a (protein binding on small-molecule microarray); assay: Wnt5a binders on small-molecule microarray, primary screen, biophysical, 635/667 nm fluorescence (AID 1142); settings: 635 nm fluorescence, higher = more signal;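 note: fluorescence read at 667 nm with signal to noise per printed feature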
[11] = cell viability in Huh7 cells, primary screen, cytotoxicity control for HCV replication inhibitor project, CellTiter-Glo luminescence, basal, 48 h (AID 1143); settings: Huh7 HCV replicon, higher = more signal, called active from +8 up or from −8 down;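 note: Huh7 hepatoma cells carrying a hepatitis C replication reporter with no stimulus; test concentration not given here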
[12] = P. aeruginosa biofilm formation inhibitors, primary screen, PAO1 strain, BacTiter-Glo luminescence, LB-PBS (AID 1144); settings: 12 h, higher = more signal
[13] = CREB reporter modulators without forskolin, primary screen, cell-based, PC12, CRE-LacZ reporter, unstimulated (AID 1145); settings: no forskolin, luminescence, 4.5 h, higher = more signal, called active from +8 up or from −8 down
[14] = CREB reporter modulators under forskolin, primary screen, cell-based, PC12, CRE-LacZ reporter, forskolin-stimulated (AID 1146); settings: luminescence, 4.5 h, higher = more signal, called active from +8 up or from −8 down;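 note: PC12 cells with 6xCRE LacZ reporter stimulated by forskolin 10 µM; beta-galactosidase reporter signal reflecting CREB driven transcription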
[15] = target: Streptavidin (Streptomyces avidinii) (UniProt P22629); assay: streptavidin binders on small-molecule microarray, primary screen, artefact control for SMM compound annotation, biophysical, 635/667 nm fluorescence (AID 1147); settings: streptavidin binding, higher = more signal;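 note: signal reflects streptavidin binding to arrayed compounds as a control protein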
Streptavidin (Streptomyces avidinii), sequence (P22629 whole entry, looked up): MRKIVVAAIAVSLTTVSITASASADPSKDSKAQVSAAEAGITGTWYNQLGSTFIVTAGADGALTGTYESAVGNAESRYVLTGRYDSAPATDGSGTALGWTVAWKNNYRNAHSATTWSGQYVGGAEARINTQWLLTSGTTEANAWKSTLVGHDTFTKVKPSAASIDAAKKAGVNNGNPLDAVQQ

[16] = small-molecule binders of probe aInhba, primary screen, biochemical, small-molecule microarray, 635/667 nm fluorescence (AID 1148); settings: higher = more signal;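 note: score merges 667nm spot fluorescence with signal-to-noise for antibody binding to printed compounds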
Torsin-1A (Homo sapiens) [17] = target: Torsin-1A (Homo sapiens) (UniProt O14656); assay: torsin A binders from cell lysate, primary screen, small-molecule microarray, wild-type, 635/667 nm (AID 1149); settings: COS7 hTOR1A-WT lysate, 635 nm fluorescence, higher = more signal
Torsin-1A (Homo sapiens), sequence (O14656 whole entry, looked up): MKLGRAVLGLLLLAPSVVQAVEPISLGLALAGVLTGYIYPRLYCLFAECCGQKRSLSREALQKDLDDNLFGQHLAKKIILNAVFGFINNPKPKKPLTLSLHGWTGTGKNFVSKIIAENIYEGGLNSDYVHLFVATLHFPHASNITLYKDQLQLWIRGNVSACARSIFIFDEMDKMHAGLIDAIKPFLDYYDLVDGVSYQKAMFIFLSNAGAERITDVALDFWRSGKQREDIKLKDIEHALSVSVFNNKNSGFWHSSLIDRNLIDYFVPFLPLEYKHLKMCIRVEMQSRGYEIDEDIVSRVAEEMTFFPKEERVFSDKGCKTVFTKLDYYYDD

Torsin-1A (Homo sapiens) [18] = target: Torsin-1A (Homo sapiens) (UniProt O14656); assay: small-molecule binders of mutant TOR1A in lysate, primary screen, cell lysate, small-molecule microarray, COS7 lysate, 635/667 nm fluorescence (AID 1150); settings: COS7 hTOR1A mutant lysate, 635 nm fluorescence, higher = more signal;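 note: score pools 667 nm emission and signal to noise measuring lysate protein binding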
[19] = test system: Sonic hedgehog protein (Shh); assay: small-molecule binders of Shh protein, primary screen, biochemical, small-molecule microarray, 635/667 nm fluorescence (AID 1151); settings: small-molecule microarray binding, 635 nm fluorescence; higher = more signal;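 note: Shh protein binding to compounds spotted on small-molecule microarray slides; score combines spot fluorescence intensity with signal-to-noise across triplicate slides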

SMILES	composite z-score [1]	composite z-score [2]	composite z-score [3]	composite z-score [4]	composite z-score [5]	composite z-score [6]	z-score [7]	composite z-score (Lefty1)	composite z-score [8]	z-score [9]	composite z-score [10]	z-score [11]	z-score [12]	z-score [13]	z-score [14]	composite z-score [15]	composite z-score [16]	composite z-score (Torsin-1A (Homo sapiens) [17])	composite z-score (Torsin-1A (Homo sapiens) [18])	composite z-score [19]
CC(C)NC(=O)[C@@]1(C)c2ccccc2C(=O)N(C(C)C)[C@H]1c1ccc(CO)cc1	-0.398	-0.259	0.0394	-0.66	-0.75	-0.516	-0.413	-1.05	-0.465	-0.682 (inactive)	-0.79	0.0942 (inactive)	-0.272 (inactive)	0.0924 (inactive)	0.626 (inactive)	-1.35	-0.197	-3.17	-2.55	0.133
COC(=O)[C@@]1(Cc2ccccc2)[C@H]2c3cc(C(=O)N4CCCC4)[nH]c3C[C@H]2CN1C(=O)c1ccccc1	0.886	-0.0205	1.24	0.664	-0.382	-0.757	0.709	-0.826	-0.129	1.18 (inactive)	-0.0884	-0.117 (inactive)	-0.39 (inactive)	0.779 (inactive)	0.283 (inactive)	0.255	0.192	0.223	0.246	-0.786
COc1ccc([Si](C)(C)[C@H]2[C@H](CCn3cc(CCO)nn3)O[C@@]3(C(=O)N(Cc4ccc(N5C(=O)c6cccc7cccc5c67)cc4)c4ccccc43)[C@@H]2C)cc1	1.12	1.2	0.379	0.431	1.23	0.949	-0.932	1.31	0.578	0.303 (inactive)	0.426	-7.91 (inactive)	-0.152 (inactive)	1.12 (inactive)	-0.213 (inactive)	0.798	-0.0933	0.316	0.238	2.08
COCCOC(=O)N1C(=O)[C@@]2(c3cc(C#CCC(C(=O)OC)C(=O)OC)ccc31)[C@H](c1ccc(OCCO)cc1)N1[C@H](c3ccccc3)[C@H](c3ccccc3)OC(=O)[C@H]1[C@@H]2C(=O)N1CCN(c2ncccn2)CC1	1.94	1.25	-0.0555	0.947	1.36	1.23	-1.48	1.29	0.939	-0.506 (inactive)	0.672	-4.96 (inactive)	-1.65 (inactive)	-1.42 (inactive)	-0.912 (inactive)	0.945	0.122	1.19	0.6	2.09
CC1CC/C=C\[C@H]2OC34C=CCN(CCN5CCOCC5)C(=O)[C@H]3N(CCO)C(=O)[C@@H]4C2C(=O)O1 (stereo not given in full)	2.67	-0.959	-0.583	0.187	-0.361	-0.0989	-0.213	-0.887	-0.176	0.749 (inactive)	-0.249	-0.894 (inactive)	0.463 (inactive)	-0.216 (inactive)	-0.626 (inactive)	-0.638	-0.178	0.161	0.213	-0.636
